CASP6 VEID inh – caspase-6 (human) enzyme inhibition; P55212; purified caspase-6, Z-VEID-R110 cleavage fluorescence; inhibition, % at 12.5 µM; actives 0.53% (n = 350,000);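 active = mean inhibition across replicates at least about 35%, with every replicate also reaching that limit, limit read from the data; inconclusive = only one of the two criteria met; inactive = neither criterion met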;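 also: 0% = median of neutral control wells and 100% = no fluorescence left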
FGF22 binding – binders of recombinant human FGF22 by thermal shift; Q9HCT0; SYPRO orange fluorescence; percent of sucrose octasulfate shift, DMSO zero; activity (Tm shift, normalised), % at 9.99 µM; actives 1.5% (n = 340,000); AID 651658;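 active = mean Tm shift, scaled 0 neutral to 100 positive control, at about 1.3% or above, every replicate too, limit read from the data; inconclusive = no clear call, values can overlap the other calls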
Target sequence (Q9HCT0 whole entry, looked up): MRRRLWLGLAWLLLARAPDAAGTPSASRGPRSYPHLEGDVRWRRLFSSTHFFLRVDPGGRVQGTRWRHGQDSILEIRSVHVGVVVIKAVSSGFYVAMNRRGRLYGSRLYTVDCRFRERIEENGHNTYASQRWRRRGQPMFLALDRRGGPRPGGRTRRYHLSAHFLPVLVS
SIRT5 block – sirtuin-5 (human) deacylase inhibition | actives 1.1% (n = 330,000) | Purified SirT5, succinyl-peptide AMC, trypsin-coupled fluorescence | Q9NXA8 | AID 652115 | inhibition, % at 15 µM; in the data active = inhibition above about 15%; inconclusive = no clear call, values can overlap the other calls
Target sequence (Q9NXA8 whole entry, looked up): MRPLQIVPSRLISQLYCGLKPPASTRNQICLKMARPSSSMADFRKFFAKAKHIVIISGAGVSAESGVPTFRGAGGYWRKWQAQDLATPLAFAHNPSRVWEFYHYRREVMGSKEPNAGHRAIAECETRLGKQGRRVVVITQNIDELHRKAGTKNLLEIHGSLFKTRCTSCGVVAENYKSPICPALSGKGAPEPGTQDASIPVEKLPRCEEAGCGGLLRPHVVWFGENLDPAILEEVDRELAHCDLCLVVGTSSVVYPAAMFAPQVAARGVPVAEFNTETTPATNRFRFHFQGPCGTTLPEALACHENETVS
ERAP1 inh – inhibitors of human ERAP1 aminopeptidase | inhibition, % at 10.7 µM | recombinant ERAP1, Leu-AMC fluorescence, 60 min | Q9NZ08 | actives 0.15% (n = 340,000);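 active = mean replicate inhibition of at least 30%, or all replicates individually reaching that 30% level; inactive = mean below 30% and not every replicate reaching it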;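 also: 0% = neutral control wells and 100% = L-leucinethiol positive control wells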
* = called active by the depositor. An excerpt weighted towards active compounds, which were near 3.1% of everything screened.

What do the screens show for `O=C(COC(=O)c1ccc([N+](=O)[O-])s1)c1ccc[nH]1`?
CASP6 VEID inh: 99.2*; FGF22 binding: 0.1; SIRT5 block: -0.2; ERAP1 inh: -1.8

What do the screens show for `CCCNC(=O)C1CCN(S(=O)(=O)c2ccc3nc4c(c(C(=O)O)c3c2)CCCCC4)CC1`?
CASP6 VEID inh: 1.8; FGF22 binding: -0.2; SIRT5 block: 0.6; ERAP1 inh: 4.7

Results for C[C@H]1CN([C@@H](C)CO)C(=O)c2cc(C#Cc3cccc(F)c3)cnc2O[C@@H]1CN(C)CC1CCCC1 ?
CASP6 VEID inh: 0.9; FGF22 binding: -0.4; SIRT5 block: 22.8*; ERAP1 inh: -0.1

What do the screens show for `CN1C(=O)c2cc(NC(=O)c3cccc(Cl)c3)ccc2OC[C@H]2O[C@@H](CC(=O)NC3CCCCC3)CC[C@H]21`?
FGF22 binding: 1.4*

Results for C/C=C/c1ccc([C@@H]2[C@H](CO)N(CC3CC3)C23CN(S(C)(=O)=O)C3)cc1 ?
CASP6 VEID inh: 1.6; FGF22 binding: 0.0; SIRT5 block: -0.6; ERAP1 inh: 1.0

How did COCc1cn(CC[C@H]2CC[C@H](NC(=O)Nc3ccc(F)cc3)[C@@H](CO)O2)nn1 do in these assays?
CASP6 VEID inh: 0.2; FGF22 binding: 0.0; SIRT5 block: 6.0; ERAP1 inh: 0.7

Results for C[C@@H]1CN([C@@H](C)CO)C(=O)c2cc(C3=CCCC3)cnc2O[C@H]1CN(C)C(=O)Cc1ccncc1 ?
CASP6 VEID inh: 1.9; FGF22 binding: 0.2; SIRT5 block: -0.2; ERAP1 inh: 3.7

What do the screens show for `CCCNC(=O)[C@H]1[C@H](CO)[C@H]2Cn3c(cccc3=O)[C@@H]1N2Cc1ccccc1`?
CASP6 VEID inh: 0.6; FGF22 binding: 0.1; SIRT5 block: 10.8; ERAP1 inh: 1.1

How did Cc1ccccc1C(=O)NC1CCN(Cc2ccccc2)CC1 do in these assays?
CASP6 VEID inh: -10.9; FGF22 binding: 0.4; SIRT5 block: -3.0; ERAP1 inh: 4.8

Results for COc1ccccc1CNC(=O)C[C@H]1C[C@@H]2c3cc(NC(=O)Nc4ccccc4F)ccc3O[C@@H]2[C@@H](CO)O1 ?
CASP6 VEID inh: -2.4; FGF22 binding: -0.1; SIRT5 block: -1.8; ERAP1 inh: 2.3

What do the screens show for `C[C@H](CO)N1C[C@H](C)[C@H](CN(C)C(=O)Nc2ccc(F)cc2)Oc2ccc(NC(=O)Nc3ccc(C(F)(F)F)cc3)cc2CC1=O`?
CASP6 VEID inh: -0.7; FGF22 binding: 1.2*; SIRT5 block: 2.1; ERAP1 inh: -0.9

What do the screens show for `CCOc1ccccc1/C=C\c1nc(O)c([N+](=O)[O-])c(=O)[nH]1`?
CASP6 VEID inh: 7.8; FGF22 binding: -0.4; SIRT5 block: 1.5; ERAP1 inh: 6.6

What do the screens show for `C[C@H](CO)N1C[C@H](C)[C@H](CN(C)S(=O)(=O)c2cn(C)cn2)Oc2ccc(NC(=O)C3CC3)cc2CC1=O`?
CASP6 VEID inh: 0.0; FGF22 binding: 0.2; SIRT5 block: -1.1; ERAP1 inh: -1.4

What do the screens show for `COC(=O)c1ccc2nc(-c3ccc(C)cc3)c(CC(C)(C)C)n2c1`?
CASP6 VEID inh: -3.8; FGF22 binding: 0.1; SIRT5 block: 15.2*; ERAP1 inh: -4.4

Results for Cn1c(=O)c2cc(NC(=S)NCc3ccccc3F)ccc2n1Cc1cccc(C(F)(F)F)c1 ?
CASP6 VEID inh: 0.4; FGF22 binding: 3.9*; SIRT5 block: -4.4; ERAP1 inh: -2.0

What do the screens show for `CCOC(=O)C1CCCN(C(=O)/C=C/c2cc(OC)c(OC)c(OC)c2)C1` (stereo not given)?
CASP6 VEID inh: 0.8; FGF22 binding: 44.4*; SIRT5 block: 1.0; ERAP1 inh: 0.5

How did COc1ccc(NC(=O)Nc2ccc3c(c2)CC(=O)N([C@H](C)CO)C[C@@H](C)[C@H](CN(C)S(=O)(=O)c2ccccc2)O3)cc1 do in these assays?
CASP6 VEID inh: 2.4; FGF22 binding: -0.7; SIRT5 block: 3.6; ERAP1 inh: 2.0

Results for CCOC(=O)C1CCN(C(=O)COc2ccc([N+](=O)[O-])cc2)CC1 ?
CASP6 VEID inh: 1.0; FGF22 binding: 43.1*; SIRT5 block: 8.6; ERAP1 inh: -6.9

Results for CCOCc1nnc(NC(=O)c2cc(C(=O)OC)cc([N+](=O)[O-])c2)s1 ?
CASP6 VEID inh: 1.9; FGF22 binding: 43.2*; SIRT5 block: 0.1; ERAP1 inh: -4.0

What do the screens show for `Cc1ccc(S(=O)(=O)N[C@@H]2CC[C@@H](CCn3cc(C(C)C)nn3)O[C@@H]2CO)cc1`?
CASP6 VEID inh: 5.1; FGF22 binding: -0.1; SIRT5 block: 4.1; ERAP1 inh: 0.6

Results for COc1ccc(CC(=O)OCC(=O)Nc2ccc3c(c2)OCO3)cc1 ?
CASP6 VEID inh: 0.3; FGF22 binding: 42.9*; SIRT5 block: -4.6; ERAP1 inh: -1.3

What do the screens show for `O=C(C1CCCC1)N1C[C@H]2[C@@H](c3ccccc31)[C@@H](CO)N2C(=O)c1cccnc1`?
CASP6 VEID inh: -5.5; FGF22 binding: -0.8; SIRT5 block: -1.8; ERAP1 inh: -2.4

What do the screens show for `Cn1c(-c2ccccc2)cc(=NNS(C)(=O)=O)c2cc(S(=O)(=O)O)ccc21`?
CASP6 VEID inh: 0.7; FGF22 binding: 0.1; SIRT5 block: 4.2; ERAP1 inh: 36.7*

Results for COc1ccc2nc(C)cc(SCC(=O)Nc3c(C)cccc3C)c2c1 ?
CASP6 VEID inh: -1.1; FGF22 binding: 0.3; SIRT5 block: -0.4; ERAP1 inh: 11.7

How did CCCCCCCCCCCCN1[C@@H](CC(=O)O)c2cc(C(F)(F)F)ccc2S1(=O)=O do in these assays?
CASP6 VEID inh: 25.6; FGF22 binding: -0.1; ERAP1 inh: 17.2

What do the screens show for `CN(C)c1ccc2c(c1)[C@@H]1C[C@@H](CC(=O)N3CCCCC3)O[C@H](CO)[C@@H]1O2`?
CASP6 VEID inh: 13.8; SIRT5 block: 0.7; ERAP1 inh: 0.2

How did CCOc1ccc(N=C2SCCCN2C(=O)c2c(CC)noc2C)cc1 do in these assays?
CASP6 VEID inh: 0.7; FGF22 binding: 0.5; SIRT5 block: -4.1; ERAP1 inh: 1.0

What do the screens show for `C[C@H](CO)N1C[C@H](C)[C@H](CN(C)CC2CC2)Oc2c(NS(=O)(=O)c3cccs3)cccc2C1=O`?
CASP6 VEID inh: -1.4; FGF22 binding: -0.3; SIRT5 block: 0.6; ERAP1 inh: -0.9

How did Oc1ccc(/C=N/N=C/c2ccc(O)cc2)cc1 do in these assays?
CASP6 VEID inh: 6.2; FGF22 binding: 66.5*; SIRT5 block: 1.5; ERAP1 inh: 0.8

How did COc1cc(C=C2C(=O)C=CC2=O)ccc1O do in these assays?
CASP6 VEID inh: 79.0*; FGF22 binding: -0.5; SIRT5 block: 28.0*; ERAP1 inh: 53.5*

How did CCOc1ccc(CN2CCN(Cc3cc4ccccc4[nH]3)CC2CCO)cc1 (stereo not given) do in these assays?
CASP6 VEID inh: -2.6; FGF22 binding: 43.4*; SIRT5 block: -0.4; ERAP1 inh: -3.8

Results for C[N+]1(CC(O)c2ccccc2)CCCCCC1 (stereo not given) ?
CASP6 VEID inh: -6.4; FGF22 binding: 0.1; SIRT5 block: -1.3; ERAP1 inh: 43.1*

What do the screens show for `O=C(O)c1ccc(Cn2cc(C(F)(F)F)ccc2=O)cc1`?
CASP6 VEID inh: -4.6; FGF22 binding: 43.1*; SIRT5 block: 0.7; ERAP1 inh: 1.5

Results for CSc1nnc2c(n1)OC(c1ccc(C(=O)O)cc1)N(C(C)=O)c1ccccc1-2 (stereo not given) ?
CASP6 VEID inh: 3.9; FGF22 binding: -0.1; ERAP1 inh: 5.0

Source: PubChem BioAssay (Broad Institute)
